According to PubChem BioAssay (NCATS):
Records with an inconclusive call do not appear. Activity calls are given as the source filed them. Unless noted, calls follow the shape of the dose curve; as a rule, active = well fitted curve in the direction sought with a large enough effect; inconclusive = small, poorly fitted or top-dose-only effect, or another doubt; inactive = no such curve, though single readings can be large; an effect the other way counts as inactive or inconclusive.

Columns and labels:
[1] = Validation screen for inhibitors of Lassa infection (AID 463096; calls by dose curve; also: potency is read from the fitted curve at half-maximal effect); details: Lassa virus infection, cell-based; series mostly up to 46.1 µM
[2] = Validation screen for small molecules that induce DNA re-replication in MCF 10A normal breast cells (AID 463097); details: MCF 10A cells, DNA re-replication phenotype imaging; series mostly up to 46.1 µM; also: nearly all actives have a fitted effect of over 60% in size; also: potency is read from the fitted curve at half-maximal effect
How it was run: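 Readout: Hoechst nuclear fluorescence intensity, 405 ex / 500-530 em, by scanning plate imager; re-replication scored as increase in nuclei with elevated DNA content. Cells exposed to compound 48 hr, 37 C, 5% CO2 beforehand.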

[3] = target: M-phase phosphoprotein 8 (Homo sapiens) (UniProt Q99549); assay: qHTS Validation Assay for Inhibitors for MPP8 Chromodomain Interactions with Methylated Histone Tails (AID 488949); details: AlphaScreen MPP8 binding to H3K9me3 peptide; series mostly up to 114 µM; also: nearly all actives have a fitted effect of over 55% in size; also: potency is read from the fitted curve at half-maximal effect
M-phase phosphoprotein 8 (Homo sapiens), sequence (Q99549 whole entry, looked up): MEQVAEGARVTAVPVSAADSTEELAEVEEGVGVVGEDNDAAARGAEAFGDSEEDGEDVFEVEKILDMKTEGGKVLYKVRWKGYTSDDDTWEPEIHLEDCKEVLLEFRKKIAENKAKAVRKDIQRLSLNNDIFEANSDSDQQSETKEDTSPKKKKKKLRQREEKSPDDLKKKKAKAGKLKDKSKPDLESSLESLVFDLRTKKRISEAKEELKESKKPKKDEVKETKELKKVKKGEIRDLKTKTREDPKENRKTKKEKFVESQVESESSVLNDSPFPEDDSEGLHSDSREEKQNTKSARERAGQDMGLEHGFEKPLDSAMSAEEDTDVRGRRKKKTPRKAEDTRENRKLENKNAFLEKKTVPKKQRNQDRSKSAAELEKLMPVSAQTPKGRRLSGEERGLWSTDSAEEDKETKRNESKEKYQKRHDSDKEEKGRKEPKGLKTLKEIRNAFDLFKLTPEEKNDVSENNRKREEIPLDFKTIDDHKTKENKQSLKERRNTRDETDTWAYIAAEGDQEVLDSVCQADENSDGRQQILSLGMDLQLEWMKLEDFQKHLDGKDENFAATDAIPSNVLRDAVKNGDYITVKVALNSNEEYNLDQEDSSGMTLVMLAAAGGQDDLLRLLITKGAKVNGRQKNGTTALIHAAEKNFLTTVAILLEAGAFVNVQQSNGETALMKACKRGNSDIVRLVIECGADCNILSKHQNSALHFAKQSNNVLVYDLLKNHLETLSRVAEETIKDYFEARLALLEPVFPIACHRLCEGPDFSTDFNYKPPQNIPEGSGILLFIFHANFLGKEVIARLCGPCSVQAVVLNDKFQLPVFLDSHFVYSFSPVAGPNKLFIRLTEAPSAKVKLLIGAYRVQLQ
How it was run: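 MPP8 (50 nM) was preincubated with biotinylated H3(1-18)K9me3 peptide (50 nM) in PBS pH 7.4, 0.01% Tween-20 for 30 min at room temperature, then with compounds for 30 min; binding was detected by AlphaScreen.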

[4] = target: Transient receptor potential cation channel subfamily V member 1 (Homo sapiens) (UniProt Q8NER1); assay: HTS Assay for Compounds that Act as Enhancers of the Vanilloid Receptor 1 (AID 488979); details: TRPV1-expressing cells, enhancer of channel activity; series mostly up to 41.7 µM; also: 0% is about no effect
Transient receptor potential cation channel subfamily V member 1 (Homo sapiens), sequence (Q8NER1 whole entry, looked up): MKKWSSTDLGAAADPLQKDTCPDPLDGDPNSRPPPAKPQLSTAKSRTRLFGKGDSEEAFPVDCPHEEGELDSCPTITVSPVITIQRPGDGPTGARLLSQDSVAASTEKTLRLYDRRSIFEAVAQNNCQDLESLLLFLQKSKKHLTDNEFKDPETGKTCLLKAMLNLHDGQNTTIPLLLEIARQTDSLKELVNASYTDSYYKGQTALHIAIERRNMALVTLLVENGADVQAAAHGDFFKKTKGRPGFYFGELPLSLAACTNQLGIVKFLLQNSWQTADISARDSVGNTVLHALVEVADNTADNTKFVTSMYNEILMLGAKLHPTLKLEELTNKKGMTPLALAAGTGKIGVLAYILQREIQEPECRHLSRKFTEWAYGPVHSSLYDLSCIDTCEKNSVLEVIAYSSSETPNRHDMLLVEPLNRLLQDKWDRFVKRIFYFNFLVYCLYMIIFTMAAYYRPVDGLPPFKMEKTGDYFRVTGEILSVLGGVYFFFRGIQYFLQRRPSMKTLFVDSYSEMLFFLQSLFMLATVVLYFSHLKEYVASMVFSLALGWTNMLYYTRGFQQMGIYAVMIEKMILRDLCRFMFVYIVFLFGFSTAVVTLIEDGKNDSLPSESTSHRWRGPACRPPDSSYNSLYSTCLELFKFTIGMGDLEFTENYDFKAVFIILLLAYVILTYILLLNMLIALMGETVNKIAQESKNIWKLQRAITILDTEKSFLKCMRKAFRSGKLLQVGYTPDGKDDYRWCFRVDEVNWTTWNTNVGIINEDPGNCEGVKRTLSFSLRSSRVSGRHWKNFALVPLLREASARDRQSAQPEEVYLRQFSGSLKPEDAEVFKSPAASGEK
How it was run: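 TRPV1-expressing cells loaded with Fluo-8 calcium dye; compounds added and calcium influx read kinetically for 3 min (agonist phase), then capsaicin at EC20 added and read 2 min more for enhancement. Fluorescence ex 480/em 520 nm.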

[5] = target: Thyrotropin-releasing hormone receptor (Homo sapiens) (UniProt P34981); assay: qHTS for Small Molecule Agonists and Allosteric Enhancers of Human TRH Receptor: Validation Screen for Agonists (AID 493127;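 active = calcium activation more than 3 SD above the typical response in the agonist read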;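 also: intracellular calcium rise by fluo-8 fluorescence before TRH EC20 addition; 0% is about no effect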); details: TRH receptor agonist cell assay; at 2 µM; stronger effect = higher value
Thyrotropin-releasing hormone receptor (Homo sapiens), sequence (P34981 whole entry, looked up): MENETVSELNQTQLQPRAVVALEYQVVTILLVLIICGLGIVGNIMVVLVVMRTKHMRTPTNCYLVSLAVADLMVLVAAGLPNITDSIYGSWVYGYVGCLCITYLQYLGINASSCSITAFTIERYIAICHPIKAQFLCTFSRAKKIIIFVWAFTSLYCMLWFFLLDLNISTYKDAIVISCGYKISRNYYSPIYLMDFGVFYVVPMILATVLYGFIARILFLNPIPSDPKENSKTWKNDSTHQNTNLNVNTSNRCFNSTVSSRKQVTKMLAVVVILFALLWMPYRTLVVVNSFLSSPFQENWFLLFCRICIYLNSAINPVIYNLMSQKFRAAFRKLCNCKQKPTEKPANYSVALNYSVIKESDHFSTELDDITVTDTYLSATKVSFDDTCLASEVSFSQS
How it was run: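 Cells 2000/well, 10% FCS, 18 h 33.5C/5% CO2 → fluo-8 Ca dye, RT 30 min–1.5 h → FDSS baseline 10 × 1 s → compound added → 230 cycles (1 s/cycle) agonist mode. TRH controls.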

[6] = Validation screen for small molecules that induce DNA re-replication in SW480 colon adenocarcinoma cells (AID 504364); details: DNA re-replication phenotype (high-content imaging); series mostly up to 46.1 µM; also: 0% is about no effect
How it was run: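 250 cells/well; compound pinned in; 48 hr, 37 C, 5% CO2; Hoechst added, 40 min; nuclear fluorescence imaged, 405 ex / 500-530 em; re-replication scored as increase in high-intensity nuclei.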

[7] = target: DNA repair nuclease/redox regulator APEX1 (Homo sapiens) (UniProt P27695); assay: qHTS Validation Assay for Inhibitors of the Human Apurinic/apyrimidinic Endonuclease 1 (APE1) (AID 1705;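 also: TAMRA fluorescence gain over two minutes as APE1 cuts a quenched THF abasic duplex; % is scaled to controls: 0 for no effect and ±100 for the full control effect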); details: purified APE1 endonuclease activity, fluorescence, titration; series mostly up to 57.1 µM
DNA repair nuclease/redox regulator APEX1 (Homo sapiens), sequence (P27695 whole entry, looked up): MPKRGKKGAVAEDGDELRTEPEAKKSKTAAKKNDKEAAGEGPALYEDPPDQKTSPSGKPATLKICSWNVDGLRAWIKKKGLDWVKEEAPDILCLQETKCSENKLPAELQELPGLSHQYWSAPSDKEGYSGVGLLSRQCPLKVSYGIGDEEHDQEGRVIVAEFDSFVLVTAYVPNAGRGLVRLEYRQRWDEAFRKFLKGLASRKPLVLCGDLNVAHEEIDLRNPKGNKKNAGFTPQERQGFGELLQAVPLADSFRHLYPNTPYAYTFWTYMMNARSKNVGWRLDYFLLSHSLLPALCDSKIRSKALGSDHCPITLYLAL
How it was run: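 Human APE1 was preincubated with compound for 15 min at room temperature, then 50 nM (final) THF-abasic double-stranded DNA substrate bearing 5'-TAMRA and 3'-BHQ-2 was added. Incision-driven fluorescence rise (ex 525/em 598 nm) was read kinetically.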

CCC(CO)NC(=O)[C@@H]1C=C2c3cccc4[nH]cc(c34)C[C@H]2N(C)C1 (some centres undefined)
inactive: Potency [1] | Potency [2] | Potency [3] | outcome [4] | activation [5] -2.81% | outcome [6]

CCCN(CCC)C(=O)Cc1c(-c2ccc(Cl)cc2)nc2c(Cl)cc(Cl)cn12
inactive: Potency [7] | Potency [1] | Potency [3] | outcome [4] | activation [5] -11.1% | outcome [6]

Nc1ncnc2c1ncn2[C@@H]1O[C@H](COP(=O)(O)CP(=O)(O)OP(=O)(O)O)[C@H](O)[C@H]1O
inactive: Potency [7] | Potency [2] | Potency [3] | outcome [4] | activation [5] 1.25% | outcome [6]

C=CCN1CC[C@@]2(C)c3cc(O)ccc3CC1[C@@H]2C
inactive: Potency [7] | Potency [1] | Potency [2] | Potency [3] | outcome [4] | activation [5] 1.19% | outcome [6]

C[C@H]1C2Cc3ccc(O)cc3[C@]1(C)CCN2CC1CC1
inactive: Potency [7] | Potency [1] | Potency [2] | Potency [3] | outcome [4] | activation [5] 1.81% | outcome [6]

NCC#Cc1ccccc1
inactive: Potency [7] | Potency [1] | Potency [2] | Potency [3] | outcome [4] | activation [5] 1.69%

COc1cc(C=C(C#N)C#N)cc(O)c1O
active: Potency [3] 39.8 µM
inactive: Potency [7] | Potency [1] | outcome [4] | activation [5] 2.88% | outcome [6]

CN1C[C@@H](CS(=O)(=O)N(C)C)C[C@@H]2c3cccc4c3c(cn4C)C[C@H]21
inactive: Potency [7] | Potency [1] | Potency [2] | outcome [4] | activation [5] 1.44% | outcome [6]

CC(C)(O)C1C2OC(=O)C1[C@]1(O)C[C@H]3O[C@]34C(=O)O[C@H]2[C@]14C (some centres undefined) (tested in a mixture with another compound)
inactive: Potency [7] | Potency [1] | Potency [2] | Potency [3] | outcome [4] | activation [5] 0.625% | outcome [6]

CC1Cc2cc3c(cc2C(c2ccc(N)cc2)=NN1)OCO3 (centres undefined)
active: Potency [3] 56.2 µM
inactive: Potency [7] | Potency [1] | Potency [2] | outcome [4] | activation [5] 0.188% | outcome [6]

CCCN1CCCC(c2cccc(O)c2)C1 (centres undefined)
inactive: Potency [7] | Potency [1] | Potency [2] | Potency [3] | outcome [4] | activation [5] -4.62% | outcome [6]

NC(Cn1ccc(=O)[nH]c1=O)C(=O)O (centres undefined)
inactive: Potency [7] | Potency [1] | Potency [2] | Potency [3] | outcome [4] | activation [5] 0.375% | outcome [6]

COc1cc(C[C@@H](C)N)c(OC)cc1I
inactive: Potency [7] | Potency [1] | Potency [2] | Potency [3] | outcome [4] | activation [5] 0.562% | outcome [6]

CCN1C[C@]2(C)CC[C@H](O)[C@@]34[C@@H]5C[C@@H]6[C@@H](OC)C[C@@](O)(C5[C@H]6O)[C@@H](C[C@@H]23)[C@@H]14
inactive: Potency [7] | Potency [1] | Potency [2] | Potency [3] | outcome [4] | activation [5] 0.875% | outcome [6]

C[C@H]1OC[C@@H](C[N+](C)(C)C)O1
inactive: Potency [7] | Potency [1] | Potency [2] | Potency [3] | outcome [4] | activation [5] 24.3% | outcome [6]

N#CC(=Cc1ccc(O)c(O)c1)C(N)=S
inactive: Potency [1] | Potency [2] | outcome [4] | activation [5] 3.19% | outcome [6]
active: Potency [3] 44.7 µM

Oc1ccc2c3c1O[C@H]1[C@@H](O)CC[C@@]4(O)C(C2)N(CC2CCC2)CCC314 (some centres undefined)
inactive: Potency [7] | Potency [1] | Potency [2] | Potency [3] | outcome [4] | activation [5] 1.31% | outcome [6]

CCCN1CCC[C@@H](c2cccc(C#N)c2)C1
inactive: Potency [7] | Potency [1] | Potency [2] | Potency [3] | outcome [4] | activation [5] 1.31% | outcome [6]

CCCN1CCC[C@@H]2Cc3n[nH]cc3C[C@H]21
inactive: Potency [7] | Potency [1] | Potency [2] | Potency [3] | outcome [4] | activation [5] 1.12% | outcome [6]

CCN(CC)C(=O)N[C@@H]1C[C@@H]2c3cccc4[nH]cc(c34)C[C@H]2N(C)C1
inactive: Potency [7] | Potency [1] | Potency [2] | outcome [4] | activation [5] -2.62% | outcome [6]

CCCC[N+]1(C)C2CC(OC(=O)C(CO)c3ccccc3)CC1C1OC12 (centres undefined)
inactive: Potency [7] | Potency [1] | Potency [2] | Potency [3] | outcome [4] | activation [5] -0.438% | outcome [6]

C[C@]12CC[C@H]3[C@@H](CCC4C[C@H](O)CC[C@@]43C)[C@@H]1CC[C@@H]2O (some centres undefined)
inactive: Potency [7] | Potency [1] | Potency [2] | Potency [3] | outcome [4] | activation [5] 1.31% | outcome [6]

CC[C@@H](CO)NC(=O)[C@H]1C=C2c3cccc4c3c(cn4C)C[C@H]2N(C)C1
inactive: Potency [2] | Potency [3] | outcome [4] | activation [5] -2.81% | outcome [6]

CN1CCC23CCCC[C@H]2C1Cc1ccc(O)cc13 (some centres undefined)
inactive: Potency [7] | Potency [1] | Potency [2] | Potency [3] | outcome [4] | activation [5] 0.625% | outcome [6]

CCCCN1C2CCC1CC(OC(c1ccc(F)cc1)c1ccc(F)cc1)C2 (centres undefined)
active: Potency [1] 10 µM | Potency [2] 20 µM
inactive: Potency [7] | Potency [3] | activation [5] 8.5% | outcome [6]
